PubChem BioAssay AID651593 (National Center for Advancing Translational Sciences (NCATS), 2012)
In all, about 1,100 compounds went through this assay and about 860 (78%) were called active. Inconclusive results (about 19%) are left out. Calls follow the shape of the dose curve; as a rule, active = well fitted activation curve with a large enough effect; inconclusive = small, poorly fitted or top-dose-only effect; inactive = flat fitted curve, though single readings scatter. So high a share suggests a set chosen from earlier hits. The list shows a part of the results.

Assay: qHTS of Nrf2 Activators: Hit Validation in Primary Assay; also: nearly all actives have a fitted effect of over 70% in size; as to activation: 0% is about no effect
Settings: Nrf2/ARE reporter cell assay; Potency: activation; series mostly up to 46.1 µM; activation: at the top concentration
Outline: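 AREc32 cells stably carrying an ARE-driven firefly luciferase, plated overnight, then exposed 24 h at 37 °C to compounds at several concentrations. ARE activation read as luminescence with Steady-Glo after 30 min at room temperature.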
Potency is read from the fitted curve at half-maximal effect.

Potency, active:
Cc1ccc(C(=O)Nc2nc(-c3ccco3)c(-c3ccco3)s2)o1 0.92 µM
COCCNc1ccc(-c2nc(-c3ccco3)no2)cc1[N+](=O)[O-] 1.46 µM
O=C1/C(=C\c2ccco2)NC(=S)N1c1ccccc1 3.66 µM
O=[N+]([O-])c1cnccc1-n1nnc2ccccc21 18.4 µM
C=C1C2=C(C(=O)N1OC)[C@@H](O)[C@@](C)(O)[C@@H](CCCCC)O2 23.1 µM
CC1CCN(CC2C(=O)O[C@@H]3C[C@@]4(C)CCC[C@H](C)C4=C[C@H]23)CC(C)(C)C1 (stereo not given in full) 5.8 µM
O=C(/C=C/c1ccc(-c2ccccc2[N+](=O)[O-])o1)c1ccc(Br)cc1 1.84 µM
CSC1=NC(C)(C)C=C(/C=C/c2ccc(Cl)cc2)N1 9.2 µM
Fc1cccc(Cl)c1/C=N/Nc1ccccn1 4.11 µM
Cc1csc(-c2ccc3cc(Cl)cc(Cl)c3n2)n1 2.59 µM
O=C(Nc1ccccc1O)c1cccc(NC(=O)c2ccco2)c1 4.11 µM
FC(F)(F)c1cc(-c2cccs2)nc2cc(-c3cccs3)nn12 2.91 µM
Cc1ccc(N=C2NC(=O)S/C2=C\c2ccco2)cc1 7.31 µM
O=[N+]([O-])c1ccc(/C=C/c2ccc3cccc([N+](=O)[O-])c3n2)cc1 0.731 µM
CC(C)(C)/C(O)=C/c1nc2cc(Cl)ccc2oc1=O 13 µM
COC(=O)c1ccc2nc(-c3ccco3)c(Cc3ccccc3)n2c1 18.4 µM
O=c1[nH]c(/C=C/c2ccccc2[N+](=O)[O-])nc2ccccc12 0.411 µM
c1coc(-c2ccnc(-n3cccc3)n2)c1 2.59 µM
Clc1ccc(-c2ccnc(-n3cccc3)n2)s1 2.59 µM
Cc1ccc(-c2nc(NCc3ccco3)c3ccccc3n2)cc1 6.51 µM
COc1ccc2oc3cc(Cl)ccc3c(=O)c2c1 9.2 µM
Cc1ccc2c(N)c(C(=O)c3ccccc3)sc2n1 14.6 µM
CC1(C)C2C/C(=N\O)C(C)(/[N+]([O-])=C/c3cccc([N+](=O)[O-])c3)CC21 (stereo not given) 20.6 µM
O=C(Nc1ccccc1[N+](=O)[O-])C1COc2ccccc2O1 (stereo not given) 4.61 µM
Cc1ccccc1NC(=O)/C(C#N)=C\c1ccsc1 3.66 µM
Cc1cc(-c2cccs2)nc(-n2cccc2)n1 5.17 µM
CC(C)N(C(=O)COC(=O)c1ccccc1C(=O)c1ccc(Cl)c([N+](=O)[O-])c1)C(C)C 18.4 µM
COc1cccc(NC(=O)c2nn(C)cc2Br)c1 16.4 µM
CCOc1ccc(Br)cc1-c1noc(-c2cccs2)n1 2.31 µM
c1ccc(N=NC2=NN(c3ccccc3)CS2)cc1 5.8 µM
Cc1ccc(Cl)c2sc(NC(=O)C3CC3)nc12 5.8 µM
O=C(/C=C/c1cccs1)c1ccco1 20.6 µM
CC(C)c1ccc(NC(=O)c2sccc2-n2cccc2)cc1 2.59 µM
CCOc1ccsc1C(=O)NNC(=O)c1ccco1 5.8 µM
O=C(COC(=O)c1cc2ccccc2cc1O)Nc1ccccc1F 20.6 µM
O=C(Nc1cccc2ncccc12)c1ccc(Cl)cc1 2.59 µM
CCc1nnc(NC(=O)/C=C/c2ccco2)s1 6.51 µM
CCn1nc(C)c(Br)c1-c1nc(-c2cccc(C)c2)no1 8.2 µM
O=C(CSc1ncnc2c1oc1ccccc12)c1cccs1 5.17 µM
CC(C)C(=O)Nc1nnc(-c2ccco2)s1 5.8 µM
Cc1cc(C)c(C#N)c(SCC(=O)c2cccs2)n1 5.17 µM
O=C(NC(=S)Nc1ccccc1O)c1ccccc1Cl 2.31 µM
O=[N+]([O-])c1ccc(Cl)cc1C=NNc1ccccn1 3.26 µM
O=C(CC(=O)c1ccccc1O)c1cccc(F)c1 4.61 µM
O=C1C(=Cc2cccc(Cl)c2)Cc2ccccc21 4.61 µM
O=[N+]([O-])c1cccc(-c2cnc3ccccc3n2)c1 6.51 µM
Cc1cc(C)c2c(NC(=S)NC(=O)c3ccccc3)nn(C)c2n1 7.31 µM
CC(/C=N/Nc1nnc2c(n1)[nH]c1ccccc12)=C\c1ccco1 10.3 µM
N#Cc1cccn1-c1nccc(-c2cccs2)n1 4.61 µM
c1ccc(Cn2ncc3c(NCc4ccco4)ncnc32)cc1 2.06 µM
COc1ccc(Cl)cc1C(=O)O/N=C(\N)c1ccccn1 2.91 µM
S=C(NNc1ccc2ccccc2c1)NC1CCCCC1 13 µM
Oc1ccc(Cl)cc1/C=C/c1ccc2cccc(O)c2n1 4.61 µM
CCCn1nc([N+](=O)[O-])c(C(C#N)c2nc3ccccc3s2)c(Cl)c1=O (stereo not given) 2.31 µM
Clc1ccc(C=Cc2ccccn2)c(Cl)c1 3.66 µM
O=C1C2C(C(=O)N1/N=C/c1ccc([N+](=O)[O-])o1)C1C=CC2C12CC2 (stereo not given) 18.4 µM
CC(C)(C)C(=O)/C=c1\[nH]c(=O)/c(=C\c2ccccc2F)s1 2.31 µM
O=C1C(=C2CCc3ccccc32)Cc2ccccc21 1.03 µM
O=C(CN1C(=O)S/C(=C\c2ccccc2Cl)C1=O)NC1C=CS(=O)(=O)C1 (stereo not given) 18.4 µM
CC(OC(=O)/C=C/c1ccc2ccccc2n1)C(=O)Nc1ccc(S(N)(=O)=O)cc1 (stereo not given) 20.6 µM
CC(=O)Nc1ccc(O)c(-c2nc3ccccc3s2)c1 2.06 µM
c1ccc(CNc2nc(NCc3ccco3)nc(N3CCOCC3)n2)cc1 5.17 µM
COC(=O)c1ccc2nc(-c3cccc(Cl)c3)c(Cc3ccccc3OC)n2c1 2.91 µM
CC(=O)Nc1cc2oc3ccccc3c2cc1[N+](=O)[O-] 2.59 µM
O=c1cc(-c2ccco2)nc(SCc2cccc(Cl)c2)[nH]1 1.16 µM
O=C(CSc1nc2cc(Cl)ccc2s1)c1ccco1 1.84 µM
Nc1c(C(=O)Nc2ccccc2Br)sc2nc(-c3cccs3)ccc12 14.6 µM
CCOC(=O)c1ccc(NC(=O)c2nc(S(=O)(=O)Cc3ccccc3)ncc2Cl)cc1 3.66 µM
COc1nc2ccc(C)cc2cc1-c1noc(-c2ccccc2)n1 2.59 µM
c1ccc(-c2noc(-c3cccnc3)n2)cc1 2.59 µM
CC1(C)C(=O)OC(/C=C/c2cccc([N+](=O)[O-])c2)C(C)(C)C1=O (stereo not given) 1.03 µM
O=C1C(=Cc2ccccc2Cl)CCc2ccccc21 20.6 µM
c1coc(-c2ccnc3nc(-n4cccc4)nn23)c1 4.11 µM
Cn1c(N)c(C(=O)COC(=O)c2nc(Cl)ccc2Cl)c(=O)n(C)c1=O 1.46 µM
COc1ccc(OC)c(/C=C(\C#N)c2nc(-c3ccc(F)cc3)cs2)c1 2.59 µM
Cc1nn(C)c(C)c1/C=C(/C(=O)C(C)(C)C)n1cncn1 11.6 µM
Clc1ccc(/C=N/Nc2nnc(Cl)c3ccccc23)cc1 2.31 µM
COc1ccccc1NC(=O)c1cc(Cl)nc2ccccc12 5.17 µM
FC(F)(F)c1cc(-c2cccs2)nc(-n2cc(Br)cn2)n1 1.3 µM
O=C(Nc1ccccc1F)c1ccc(-c2cccc([N+](=O)[O-])c2)o1 2.31 µM
COC(=O)c1ccccc1NC(=O)/C=C/c1ccco1 0.411 µM
Brc1ccc2nc(-c3ccco3)c(Cc3ccsc3)n2c1 20.6 µM
NC(=O)c1nc(Nc2ccccc2)sc1NC(=O)c1c(F)cccc1F 2.59 µM
Cc1ccc(O)c(NC(=O)c2cc([N+](=O)[O-])ccc2Cl)c1 2.91 µM
O=C(/C=C/c1ccccc1)Nc1nc(-c2cccs2)ns1 2.59 µM
Oc1ccc(Cl)cc1N=Cc1sc2ccccc2c1Cl 6.51 µM
O=C(Nc1ccccn1)c1csc2c1CCCC2 5.8 µM
O=[N+]([O-])c1cc(-c2nc(-c3ccccc3)no2)ccc1NCc1cccnc1 2.31 µM
COc1ccccc1NC(=O)/C(C#N)=C/c1cccn1C 20.6 µM
COc1ccc(Cl)cc1NC(=O)C1COc2ccccc2O1 (stereo not given) 2.91 µM
COc1ccc(-c2nnc3c4ccccc4c(C)nn23)cc1 3.66 µM
O=c1c(-c2ccco2)[n+]([O-])c2ccccc2n1OCc1ccccc1 5.17 µM
Cc1ccc([N+](=O)[O-])c(OCc2ncc(Cl)n2C)c1 18.4 µM
COc1ccc2oc3ccccc3c(=O)c2c1 23.1 µM
O=C(Cn1cnc2ccccc21)N/N=C/C(Br)=C/c1ccccc1 20.6 µM
S=c1[nH]nc(-c2ccncc2)n1/N=C/C=C/c1ccco1 8.2 µM
N/C(=N\OC(=O)/C=C/c1ccccc1)c1cccnc1 20.6 µM
CCn1ncc(Br)c1C(=O)Nc1cc([N+](=O)[O-])ccc1C 2.91 µM
COc1cccc(C(=O)Nc2cc(Cl)c(O)c(Cl)c2)c1 5.17 µM
N#Cc1c(-c2ccco2)cc(-c2ccccn2)nc1N 2.31 µM

activation, inactive:
O=C(c1ccco1)c1cn(CC(=O)N2CCCc3ccccc32)c2ccccc12 7.56%
Cc1cc(N/N=C/c2c(O)ccc3ccccc23)nc(-c2ccccc2O)n1 12.2%
CCCS(=O)(=O)c1nc(S(=O)(=O)c2ccc(C)cc2)c(N2CC(C)OC(C)C2)s1 (stereo not given) 7.58%
CCc1nn2c(-c3ccco3)ccnc2c1-c1ccccc1 9.08%
O=C(Nc1cccc(/C=C/c2ccccn2)c1)c1ccc(-n2cncn2)cc1 10.1%
